# Results filed as inconclusive are left out. Entries that show only a call come without a potency. Calls of active or inactive are those of the source. The call rests on the fitted dose curve; in most records, active means well fitted cell-killing curve with a large enough effect; inconclusive means small, poorly fitted or top-dose-only effect; inactive means flat fitted curve, though single readings scatter. Numbered stars: 1 amine (or outer) side, 2 acyl side, 3 side chain; on linkers, the order of the positions; unused ones are H or OH. Bridge positions count the residues as written; N and C are the ends. Square brackets hold non-standard residues; d marks the D form. Peptide text beside a SMILES is read from it. I, II: the chains in the order shown. Actinocin(9to1) = Cc1c2oc3c(C)ccc(C(=O)[*:1])c3nc-2c(C(=O)[*:2])c(N)c1=O; NMeV = CN[C@H](C(=O)O)C(C)C; Sar = CNCC(=O)O
# Assay: Cell Viability - LYMP1-003 - Assay at 40 hr (AID 964); further: nearly all actives have a fitted effect of over 60% in size
# Conditions: LYMP1-003 lymphoblastoid viability; series mostly up to 92.2 µM
# Excerpt: NIH Chemical Genomics Center [NCGC]
# NIH Molecular Libraries Screening Centers Network [MLSCN]
# National Institutes of Environmental Health Sciences [NIEHS]
# National Toxicology Program [NTP]
# We have developed a 1536-well cell-based assay for quantitative high throughput screening (qHTS) against a number of cell lines to determine in vitro cytotoxicity of small molecules. This particular assay uses a human lymphoblastoid cell line (LYMP1-003) purchased from Coriell Institute for Medical Research.
# NCGC Assay Protocol Summary:
# The CellTiter-Glo luminescent cell viability assay (Promega) is a homogeneous method to measure the number of viable cells in culture. The end point readout of this assay is based on quantitation of intracellular ATP, an indicator of metabolic activity, using the luciferase reaction. Luciferase catalyzes the oxidation of beetle Luciferin to oxyluciferin and light in the presence of ATP. The luminescent signal is proportional to amount of ATP present.
# Using the CellTiter-Glo luminescent cell viability assay, the amount of cellular ATP was measured in the lymphoblastoid cell line with complete culture medium following compound treatment for 40 hours. The assay was performed in opaque white Kalypsys 1536-well plates. In the screen, tetraoctylammonium bromide was used as positive control. Library compounds were measured for their ability to cause acute toxicity in the cell line, as reflected by a decrease in intracellular ATP levels, in a concentration-dependent manner. […] AC50 values were determined from concentration-response data modeled with the standard Hill equation.
# qHTS protocol for CellTiter Glo lymphoblastoid cellular assay
# [Step] [Parameter] [Value] [Description]
# 1. Reagent; 5 uL; 2500 lymphoblastoid cells/well
# 2. Time; 5 hr; 37 C incubation
# 4. Controls; 23 nL; Tetraoctylammonium bromide 6.4pM to 92 uM
# 5. Time; 40 hr; 37 C incubation
# 6. Reagent; 5 uL; CellTiter Glo reagent
# 7. Time; 30 min; Room Temperature
# 8. Detection; Luminescence; Viewlux plate reader
# Keywords: cell viability, cytotoxicity, lymphoblastoid cell line, luminescence, NTPHTS, NTPHTS_NCGC, NIEHS, DSSTox, MLSMR, MLSCN, NIH Roadmap, qHTS, NCGC
# Potency means the concentration at half of the fitted maximal effect.
row,Compound,Potency
1,CC(C)(C)CC(C)(C)c1ccc(OCCOCC[N+](C)(C)Cc2ccccc2)cc1,31.6 µM (active)
2,COc1cccc2c1C(=O)c1c(O)c3c(c(O)c1C2=O)C[C@@](O)(C(=O)CO)C[C@@H]3O[C@H]1C[C@H](N)[C@H](O)[C@H](C)O1,0.398 µM (active)
3,"Cc1c2oc3c(C)ccc(C(=O)N[C@@H]4C(=O)N[C@H](C(C)C)C(=O)N5CCC[C@H]5C(=O)N(C)CC(=O)N(C)[C@@H](C(C)C)C(=O)O[C@@H]4C)c3nc-2c(C(=O)N[C@@H]2C(=O)N[C@H](C(C)C)C(=O)N3CCC[C@H]3C(=O)N(C)CC(=O)N(C)[C@@H](C(C)C)C(=O)O[C@@H]2C)c(N)c1=O (I: T[dV]P[Sar][NMeV] / II: T[dV]P[Sar][NMeV]; ester I:1-I:C, II:1-II:C; linker I:N-II:N via Actinocin(9to1))",0.005 µM (active)
4,Oc1c(I)cc(Cl)c2cccnc12,39.8 µM (active)
5,CC(=O)Oc1ccc(C(c2ccc(OC(C)=O)cc2)c2ccccn2)cc1,inactive
6,O=c1ccc2ccccc2o1,inactive
7,O=C(O)CCCCC(=O)O,inactive
8,C[C@]12CC[C@@H]3c4ccc(O)cc4CC[C@H]3[C@@H]1CC[C@@H]2O,inactive
9,COc1cccc2c1C(=O)c1c(O)c3c(c(O)c1C2=O)C[C@@](O)(C(C)=O)C[C@@H]3O[C@H]1C[C@H](N)[C@H](O)[C@H](C)O1,0.398 µM (active)
10,Oc1ccc(O)cc1,12.6 µM (active)
11,CN(C)/N=N/c1nc[nH]c1C(N)=O,inactive
12,CC(O)C(=O)O (stereo not drawn),inactive
13,CC(=O)O[C@]1(C(C)=O)CC[C@H]2[C@@H]3C[C@H](C)C4=CC(=O)CC[C@]4(C)[C@H]3CC[C@@]21C,inactive
14,Nc1ccc(C(=O)O)cc1,inactive
15,O=C1OC(c2ccc(O)cc2)(c2ccc(O)cc2)c2ccccc21,inactive
16,NC(=NCCCCCCN=C(N)/N=C(\N)Nc1ccc(Cl)cc1)/N=C(\N)Nc1ccc(Cl)cc1,31.6 µM (active)
17,Oc1c(Cl)cc(Cl)cc1Sc1cc(Cl)cc(Cl)c1O,39.8 µM (active)
18,C=CCc1ccc(O)c(OC)c1,inactive
